High-throughput results: PubChem, National Center for Advancing Translational Sciences (NCATS)
Compounds with a hit are over-represented: about 1.1% of the library has one in this group of screens.
Menin MLL FP TR – displaces Texas Red mutant MLL peptide from human menin; Menin + Texas Red MLL mutant peptide, fluorescence polarization; Potency, µM (top dose mostly 61.6 µM), most hits filed as inhibitors; actives 0.23% (n = 270,000); active = well fitted inhibition curve with a large enough effect in the polarisation, with a control signal flat, not every such curve was filed as active; inconclusive = small, poorly fitted or top-dose-only effect, or effect the other way, or a change in a side signal; inactive = no such curve, though single readings can be large or run the other way; the % refers to the polarisation
Target sequence (O00255 whole entry, looked up): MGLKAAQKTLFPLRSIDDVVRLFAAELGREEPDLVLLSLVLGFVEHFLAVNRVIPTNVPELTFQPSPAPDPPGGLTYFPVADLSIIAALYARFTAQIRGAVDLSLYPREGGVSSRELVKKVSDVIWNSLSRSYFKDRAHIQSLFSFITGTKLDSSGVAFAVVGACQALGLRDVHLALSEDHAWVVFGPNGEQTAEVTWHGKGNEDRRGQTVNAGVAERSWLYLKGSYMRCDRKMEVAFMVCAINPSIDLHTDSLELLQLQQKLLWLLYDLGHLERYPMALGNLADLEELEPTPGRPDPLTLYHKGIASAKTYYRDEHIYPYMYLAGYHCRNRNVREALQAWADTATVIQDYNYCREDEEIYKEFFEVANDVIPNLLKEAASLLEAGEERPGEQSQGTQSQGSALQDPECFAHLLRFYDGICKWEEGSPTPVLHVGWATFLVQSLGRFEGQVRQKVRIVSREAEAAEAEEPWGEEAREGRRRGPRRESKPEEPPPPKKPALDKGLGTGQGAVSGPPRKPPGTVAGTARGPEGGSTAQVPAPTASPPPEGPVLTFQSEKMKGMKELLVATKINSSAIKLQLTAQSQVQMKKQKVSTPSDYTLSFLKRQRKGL
Menin MLL FP FL – inhibitors of human menin-MLL interaction, wild-type MLL peptide; Fluorescence polarization, fluorescein-MLL peptide displacement from menin; FP activity change, % at 61.4 µM; 290,000 tested, under 10 active; AID 1766; active = well fitted curve in the direction sought with a large enough effect in the polarisation, not every such curve was filed as active; inconclusive = small, poorly fitted or top-dose-only effect, or effect the other way, or a change in a side signal; inactive = no such curve, though single readings can be large or run the other way; the % refers to the polarisation
KCNH2 3.1 block – KCNH2 3.1 (human) potassium channel inhibition. U2OS KCNH2 3.1, thallium flux FluxOr; hits give low values. actives 0.95% (n = 340,000). activity change, % (tested at about 1.8 µM). AID 720553;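 active = maximum activity change below -70%; inconclusive = maximum activity change from -70% to -50%; inactive = maximum activity change above -50%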;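 note: thallium influx rate constant from kinetic fluorescence after stimulation buffer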
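Measured as rate of thallium-driven FluxOr signal in transduced U2OS cells carrying the 3.1 channel, read kinetically for 2 min upon stimulation; values are rate constants scaled to DMSO control wells.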
CXXC DNA block – blocks binding of human MLL CXXC domain to DNA | Q03164 | MLL-CXXC / FITC-HOXA9 DNA fluorescence polarization | Potency, µM (doses to about 115 µM), actives largely listed as inhibitors | actives 0.037% (n = 290,000); active = well fitted inhibition curve with a large enough effect in the polarisation, with a control signal flat, not every such curve was filed as active; inconclusive = small, poorly fitted or top-dose-only effect, or effect the other way, or a change in a side signal; inactive = no such curve, though single readings can be large or run the other way; the % refers to the polarisation
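Purified MLL-CXXC (added from a 7 uM solution) was preincubated 5 min at ambient with pinned compounds in 50 mM Tris-HCl pH 7.5, 50 mM NaCl, 1 mM DTT, 0.05% BSA. Fluorescein-labeled HOX-A9 DNA (50 nM solution) followed, 30 min, then polarization read.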
hERG WT inh – blocks the wildtype human KCNH2 potassium channel. Q12809. U2OS, BacMam KCNH2, thallium flux FluxOr; hits give low values. activity change, % at 1.84 µM. actives 0.37% (n = 340,000);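 active = maximum activity change below -70%; inconclusive = maximum activity change between -70% and -50%; inactive = maximum activity change above -50%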
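U2OS cells were transduced with wild-type KCNH2 virus (2.03 x 10^8 / mL) for 4 h at room temperature, then cultured overnight at 37 C. Thallium flux was read with FluxOr dye. Rate constants were normalized to DMSO controls.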
A number is an active result; – = inactive; ? = inconclusive; · = not tested or not shown; [ ] = another dose, or the depositor's remark.

SMILES | Menin MLL FP TR | Menin MLL FP FL | KCNH2 3.1 block | CXXC DNA block | hERG WT inh
COc1ccc(-c2coc3cc(O[C@@H]4O[C@H](CO)[C@@H](O)[C@H](O)[C@H]4O)ccc3c2=O)cc1 | · | · | -151 | · | –
CCOc1ccc(S(=O)(=O)Nc2ncn[nH]2)cc1 | – | – | – | – | –
CCOc1ccccc1NC(=O)Cn1nnc(C(=O)Nc2ccc(C)cc2)c1N | – | – | – | – | -127.2
CCC(C)c1ccc(NC(=O)NCCN2CCCCC2)cc1 (stereo not drawn) | – | – | -93.7 | – | –
Cc1ccc(NC(=O)COc2coc(CN3CCc4ccccc43)cc2=O)c(C)c1 | · | · | – | · | –
CC[C@@H]1CC=C[C@H]2[C@H]1C(=O)N(Cc1ccccc1)[C@H]2c1ccc(C(F)(F)F)cc1 | · | – | -77 | – | –
C=CCn1c(=O)/c(=C/c2ccc(Cl)cc2)s/c1=C(\C#N)c1nnc2n1CCCCC2 | · | · | -87 | · | –
CC(C)=CCC/C(C)=C/CO/N=C1/C[C@@H](O)[C@@H](O)[C@@H]2[C@@H]3C(=O)N(C4CCCCC4)C(=O)[C@H]3CC[C@@H]12 | –[11.7 µM] | –[11.7 µM] | · | · | ·
C(#Cc1ccccc1)C[N+]1(CC#Cc2cccc3ccccc23)CCCC1 | ? | – | -80 | – | –
Nc1nonc1-n1nnc(C(=O)N/N=C/c2ccc(OCc3ccccc3F)cc2)c1CN1CCCCC1 | – | – | -100.0 | – | –
CCCCNC(=O)COC(=O)c1ccccc1F | · | – | – | – | -131
CCCn1c(N)c(C(=O)CN(C)CC(=O)Nc2cc(C)ccc2C)c(=O)[nH]c1=O | · | · | -70 | · | –
C=CCN1C(c2ccccc2)=CS/C1=C(\C#N)c1nnc2n1CCCCC2 | – | – | – | – | –
COc1ccc(C(CCNCc2ccc(OC)c(OC)c2)c2ccc(F)cc2)cc1 (stereo not drawn) | · | – | – | – | –
COc1nc(OC)nc(N2CCC(C(=O)NCc3ccco3)CC2)n1 | – | – | – | – | –
CCc1nccn1CCC(=O)NC1CCCc2c1cnn2-c1ccc(F)cc1F (stereo not drawn) | · | · | – | – | –
CCn1c(=O)c2[nH]c(SC)nc2n(CC)c1=O | · | · | – | · | –
CC1CCN(CCCCOc2ccccc2-c2ccccc2)CC1 | ? | – | -80 | – | -71
CC(C)C[C@@H](CN1CCCC1CN1C(=S)NC[C@@H]1Cc1ccc(O)cc1)N1C[C@H](Cc2ccc(O)cc2)N(CCc2ccccc2)C1=S (stereo partly drawn) | · | · | -79 | · | -121
CO[C@H]1[C@H](O[C@H]2O[C@@H](C)[C@@H](O[C@@H]3C[C@](C)(O)[C@H](O)[C@H](C)O3)[C@@H](N(C)C)[C@@H]2O)[C@@H](CC=O)C[C@@H](C)[C@@H](O[C@H]2CC[C@H](N(C)C)[C@H](C)O2)/C=C\C=C/C[C@@H](C)OC(=O)C[C@H]1O | – | – | · | – | ·
NC(=S)NNc1ccnc2cc(Cl)ccc12 | – | – | – | – | –
Fc1ccc(-n2cc(CNCCc3cccnc3)c(-c3ccccc3Cl)n2)cc1 | ? | – | -73.6 | – | –
CCOc1ccc(/C=N/NC(=O)c2csc(C)c2C)c(OCC)c1 | – | – | -81 | – | –
COc1cccc(CN(C)C(=O)c2ccccc2Sc2ccccc2C#N)c1 | · | · | -93 | – | –
COc1ccc(-n2c(=O)cnc3cnc(N4CCOCC4)nc32)cc1 | – | – | · | · | ·
SMILES | Menin MLL FP TR | Menin MLL FP FL | KCNH2 3.1 block | CXXC DNA block | hERG WT inh
CCCc1cc(C(=O)N2CCCC(C(=O)c3cc(C)c(OC)c(C)c3)C2)n(C)n1 (stereo not drawn) | · | · | – | – | –
CCCn1c(N2CCN(C(=O)Nc3ccccc3)CC2)nc2ccccc21 | – | – | -105 | – | –
C=CCOc1ccc(C2NC(=O)c3ccccc3O2)cc1OC (stereo not drawn) | · | · | – | · | -75
COc1ccc(CCNC(=O)COC(=O)c2ccccn2)cc1 | · | · | – | · | –
Cc1c(C(=O)NCCSCc2ccccc2)cccc1[N+](=O)[O-] | – | – | -76.8 | – | –
O=C(NCc1ccco1)c1cnn2c1NC(c1ccc(Br)cc1)CC2C(F)(F)F (stereo not drawn) | – | – | – | – | -71
COc1ccc(CNCc2ccc3ccccc3c2)c(OC)c1 | ? | – | -98.0 | ? | –
CN[C@H]1C[C@H]2c3[nH]c4ccc(-c5cccc(C)c5)cc4c3CCN2C[C@H]1[C@H](C)O | · | · | – | · | –
Cc1ccc(CNC(=O)COC(=O)c2ccc(S(=O)(=O)N(C)C)cc2)cc1 | ? | – | – | – | –
Cc1ccc(Nc2nc(Nc3ccc(C)cc3)nc(SC3=NCCS3)n2)cc1 | 39.8µM | – | – | – | –
Cc1ccc(C(C)C)c(OCC(O)CN2CCc3ccccc3C2)c1 (stereo not drawn) | ? | – | – | – | -113
CCCCNC(=O)Cn1cnc2sc(C(=O)OCC)c(C)c2c1=O | – | – | – | – | –
CCn1c(SCC(=O)Nc2sc(C)c(C)c2C#N)nnc1C(C)C | – | – | – | – | –
CN(CC(=O)Nc1ccc(F)cc1)CC(=O)N(C)C1(C#N)CCCCC1 | · | · | -115.0 | · | –
O=C(NCc1ccco1)C1CCN(c2nc3ccccc3n2Cc2ccc(F)cc2)CC1 | – | – | -104 | – | -152
Cc1ccccc1N1CCN(S(=O)(=O)CC23CCC(CC2NC(=O)C(N)CCS(C)(=O)=O)C3(C)C)CC1 (stereo not drawn) | – | – | · | · | ·
FC(F)c1nnc2ccc(Cl)nn12 | – | – | – | – | –
CC1(C)O[C@@H]2C[C@H]3[C@H]4C[C@H](F)C5=CC(=O)CC[C@]5(C)[C@@H]4[C@H](O)C[C@]3(C)[C@]2(C(=O)CO)O1 | – | – | · | – | ·
O=C(CN1C(=O)COc2ccc(S(=O)(=O)N3CCCC3)cc21)Nc1cccc(F)c1 | – | – | -116 | – | –
Cn1c(CCN2CCCCC2)nc2cc([N+](=O)[O-])ccc21 | ? | – | – | – | –
CCN1CCN(S(=O)(=O)c2ccc(OC)c(Br)c2)CC1 | – | – | – | – | -89
COc1ccc(NC(=O)c2sc3nc(C)nc(N4CCN(c5ccccn5)CC4)c3c2C)cc1Cl | – | – | -114.3 | – | -77.7
COc1ccc(S(=O)(=O)N(CC(=O)N/N=C/c2cccs2)c2ccc(C)cc2)cc1OC | – | – | – | – | –
O=C(c1ccc2c(c1)OCO2)C1CCCN(Cc2cc(F)ccc2-n2cccn2)C1 (stereo not drawn) | – | – | -72 | – | –
CCN(Cc1nc2cc(Cl)ccc2c(=O)[nH]1)C(=O)CN1C(=O)NC2(CCCCC2C)C1=O (stereo not drawn) | · | · | – | · | –
SMILES | Menin MLL FP TR | Menin MLL FP FL | KCNH2 3.1 block | CXXC DNA block | hERG WT inh
Cc1cccc(C)c1OCC(O)CN1CCc2ccccc2C1 (stereo not drawn) | · | · | – | · | –
CN(C)Cc1c(C(=O)N/N=C/c2ccc(OCc3c(F)cccc3Cl)cc2)nnn1-c1nonc1N | · | · | -85.7 | – | –
C=CCN(c1ccc(C(=O)Nc2ccc3c(c2)n(C)c(=O)n3C)cc1)S(C)(=O)=O | – | – | – | – | -284
COC(=O)c1cc(S(=O)(=O)N(C)C2CCCCC2)c[nH]1 | – | – | -119.6 | – | –
C=C(C)COc1ccc(-c2nc(N)ncc2-c2ccc(Cl)cc2)c(O)c1 | – | – | – | – | –
COc1ccccc1Nc1nc(N)nc(CN2CCC(Cc3ccccc3)CC2)n1 | ? | – | -104 | – | -155
COc1ccc(S(=O)(=O)N2CCCC2)cc1C(=O)N1CCCCC1 | · | · | – | – | –
O=C(CN1CCC(n2nnc3cc(C(F)(F)F)ccc32)CC1)Nc1ccc2c(c1)CCC2 | – | – | -78 | – | –
O=C(CN1C(=O)NC2(CCc3ccccc32)C1=O)Nc1ccc(Cl)cc1F (stereo not drawn) | · | · | – | · | –
CC(=O)Nc1ccn(C2OC(C(COC(C)=O)NC(=O)C(COCc3ccccc3)NC(=O)OC(C)(C)C)C(OC(C)=O)C2OC(C)=O)c(=O)n1 (stereo not drawn) | – | – | · | · | ·
